Screens: PubChem, National Center for Advancing Translational Sciences (NCATS)
In the library only some 2.4% were active in any assay of this set; here they are far more common.
Cruzain noTriton – inhibitors of Trypanosoma cruzi cruzain without detergent; Potency, µM, without a hit: max response, negative = inhibition, usual class: inhibitors; purified cruzain, Z-FR-AMC fluorescence, no detergent; AID 1476; actives 2.3% (n = 200,000);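 further: plate controls were enzyme without inhibitor for no effect and buffer without enzyme for full effect; nearly all actives have a fitted effect of over 40% in size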
Target sequence (P25779 123-467 limits assumed): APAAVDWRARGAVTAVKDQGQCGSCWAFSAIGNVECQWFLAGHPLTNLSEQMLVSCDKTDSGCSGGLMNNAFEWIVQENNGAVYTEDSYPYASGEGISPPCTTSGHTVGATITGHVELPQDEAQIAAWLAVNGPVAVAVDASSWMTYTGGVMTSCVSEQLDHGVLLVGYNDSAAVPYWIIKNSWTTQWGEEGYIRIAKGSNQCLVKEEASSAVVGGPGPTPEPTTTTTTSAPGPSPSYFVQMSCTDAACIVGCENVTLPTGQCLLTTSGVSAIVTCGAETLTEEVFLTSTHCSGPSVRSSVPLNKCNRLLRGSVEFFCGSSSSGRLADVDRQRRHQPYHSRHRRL
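Detergent-free condition (0.00005% Triton X-100) in acetate buffer pH 5.5 with DTT. 1.5 nM enzyme and compound were pre-mixed 15 min, then 2 uM Z-FR-AMC substrate added; reaction progress from fluorescence change between first and third reads (60 s).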
Cruzain Triton – inhibitors of Trypanosoma cruzi cruzain with detergent. AID 1478. purified cruzain, Z-FR-AMC fluorescence, 0.01% Triton. Potency, µM, for inactives: max response, negative = inhibition, most hits filed as inhibitors. actives 0.43% (n = 200,000);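 further: plate controls were neutral wells for no effect and buffer without enzyme for full effect; nearly all actives have a fitted effect of over 40% in size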
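In this qHTS format, compounds are incubated with 1.5 nM cruzain for 15 min at room temperature before 2 uM Z-FR-AMC is added. Release of AMC is followed at 360/450 nm, and progress is taken as the 60 s fluorescence difference.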
An asterisk follows results filed as active. The call rests on the fitted dose curve; in most records, active means well fitted curve in the direction sought with a large enough effect; inconclusive means small, poorly fitted or top-dose-only effect, or another doubt; inactive means no such curve, though single readings can be large; an effect the other way counts as inactive or inconclusive. Potency means the concentration at half of the fitted maximal effect.

What do the screens show for `COC(=O)Cc1c(C)c2ccc(O)c(CN3CCCC(C)C3)c2oc1=O` (stereo not drawn)?
Cruzain noTriton: inconclusive; Cruzain Triton: 25µM*

What do the screens show for `CCc1ccc(CNC(=O)c2cnc3sc(N(CC)CC)nn3c2=O)cc1`?
Cruzain noTriton: inconclusive; Cruzain Triton: -11%

What do the screens show for `COC(=O)c1c(NC(=O)C2CC2)sc2c1CCCC2`?
Cruzain noTriton: -7%; Cruzain Triton: -6%

Results for COC(=O)c1cccc(-n2nnnc2SCC(=O)Nc2nc3c(s2)CCCC3)c1 ?
Cruzain noTriton: inconclusive; Cruzain Triton: -2%

What do the screens show for `Cc1ccccc1OCC(=O)Nc1ccc2nc(SCC(N)=O)sc2c1`?
Cruzain noTriton: 19%; Cruzain Triton: -7%

Results for Nc1c(C(=O)Nc2ccc(F)c(F)c2)sc2nc(-c3ccncc3)ccc12 ?
Cruzain noTriton: -3%; Cruzain Triton: -3%

Results for Cc1ccc(C(C)C)c2oc(=O)cc(-c3ccc(-c4ccc(C(F)(F)F)cc4)cc3)c12 ?
Cruzain noTriton: inconclusive; Cruzain Triton: 1%

How did c1nc(NCCc2cnc[nH]2)c2[nH]cnc2n1 do in these assays?
Cruzain noTriton: 6%; Cruzain Triton: 2%

How did Cc1[nH]n(C(N)=S)c(=O)c1C(c1ccccc1)C(C#N)C#N (stereo not drawn) do in these assays?
Cruzain noTriton: 20%; Cruzain Triton: 1%

How did COc1ccc(/C=N/NC(=O)c2cccc(NC(=O)c3ccc(Cl)cc3)c2)c(OC)c1 do in these assays?
Cruzain noTriton: inconclusive; Cruzain Triton: -7%

How did CCOc1ccccc1-c1nc(-c2ccc(NC(=O)Cc3ccc(OC)cc3)cc2)no1 do in these assays?
Cruzain noTriton: 7.9µM*; Cruzain Triton: 1%

Results for C=CCn1c(=O)n2ncnc2c2c3c(sc21)CCCC3 ?
Cruzain noTriton: -10%; Cruzain Triton: 0%

Results for Nc1c(C(=O)Nc2nc3ccccc3s2)sc2nc(-c3cccs3)ccc12 ?
Cruzain noTriton: 7.9µM*; Cruzain Triton: -9%

How did CCOc1ccc(CNC(=S)N/N=C\c2ccc([N+](=O)[O-])cc2)cc1 do in these assays?
Cruzain noTriton: 20µM*; Cruzain Triton: -4%

What do the screens show for `COc1ccc(Br)cc1C1CC(=O)N2CN(C)CSC2=C1C#N` (stereo not drawn)?
Cruzain noTriton: 2%; Cruzain Triton: -6%

What do the screens show for `Cc1cc(C)nc(NC(=NCCc2c[nH]c3ccccc23)NC(=O)Nc2ccc(Cl)cc2)n1`?
Cruzain noTriton: 25µM*; Cruzain Triton: -1%

Results for O=C(COc1cc(Cl)c(Cl)cc1Cl)NC(=O)Nc1ccc2c(c1)OCCO2 ?
Cruzain noTriton: 20µM*; Cruzain Triton: -2%

How did CCOc1cccc(CC(=O)NCc2ccc3c(c2)CCN3C(C)=O)c1OCC do in these assays?
Cruzain noTriton: 3%; Cruzain Triton: 6%

Results for Cc1ccc(NC(=O)COC(=O)C(CC(C)C)N2C(=O)C3CC=CCC3C2=O)c(C)c1 (stereo not drawn) ?
Cruzain noTriton: 8%; Cruzain Triton: 25µM*

Results for O=C(Nc1ccc(Cl)c(-c2nc3cc(Cl)ccc3o2)c1)c1cc2ccccc2o1 ?
Cruzain noTriton: inconclusive; Cruzain Triton: 0%

How did CN(C)CCn1c(=O)n(Cc2ccco2)c(=O)c2c3c(sc21)CCCCC3 do in these assays?
Cruzain noTriton: 5%; Cruzain Triton: 5%

Results for COc1ccc(N2CC(NC(=O)COc3ccccc3)CC2=O)cc1OC (stereo not drawn) ?
Cruzain noTriton: 0%; Cruzain Triton: -2%

What do the screens show for `CCc1c(C)c(C#N)c2nc3ccccc3n2c1Nc1cccc(C(F)(F)F)c1`?
Cruzain noTriton: -4%; Cruzain Triton: -2%

What do the screens show for `O=C(COc1ccccc1)Nc1ccc([N+](=O)[O-])cc1`?
Cruzain noTriton: -6%; Cruzain Triton: 0%

Results for COc1cc(NC(=O)CSc2nccc(C)n2)c(C)cc1[N+](=O)[O-] ?
Cruzain noTriton: -3%; Cruzain Triton: -5%

What do the screens show for `COC(=O)c1ccc(-n2c(/C=C\c3cccc(Br)c3)nc3ccccc3c2=O)cc1`?
Cruzain noTriton: -3%; Cruzain Triton: -2%

Results for CCOC(=O)c1c(NC(=O)CSc2nnc3ccccn23)sc2c1CCC2 ?
Cruzain noTriton: 13%; Cruzain Triton: -7%

Results for Cc1ccc(-n2ncc3c(NC4CCCCC4)ncnc32)cc1 ?
Cruzain noTriton: 6%; Cruzain Triton: 0%

Results for O=C(CCCCCn1c(=O)[nH]c2ccsc2c1=O)NCc1ccccc1 ?
Cruzain noTriton: 5%; Cruzain Triton: -4%

What do the screens show for `COc1ccc(-c2c(C)c3ccc(O)c(CN4CCC(C)CC4)c3oc2=O)cc1OC`?
Cruzain noTriton: -14%; Cruzain Triton: -8%

What do the screens show for `CC(CNC(=O)CCCn1c(=O)c2cccn2c2ccc(F)cc21)c1ccccc1` (stereo not drawn)?
Cruzain noTriton: 16µM*; Cruzain Triton: -3%

How did Cc1ccc2c(c1)sc1nc(=O)n(-c3ccc(Cl)cc3)c(=O)n12 do in these assays?
Cruzain noTriton: 8%; Cruzain Triton: -2%

How did Cc1cccc(C)c1NC(=O)CSc1nc(C)c(CC(=O)c2ccc(Br)cc2)c(C)c1C#N do in these assays?
Cruzain noTriton: 32µM*; Cruzain Triton: 2%

Results for COc1ccc2c(c1)c1c(c(=O)n(-c3cc(Cl)ccc3C)c(=O)n1Cc1ccc(F)cc1)n2C ?
Cruzain noTriton: 9%; Cruzain Triton: 2%

Results for O=C(OCc1nc2scc(-c3ccccc3)c2c(=O)[nH]1)c1cccc([N+](=O)[O-])c1 ?
Cruzain noTriton: 25µM*; Cruzain Triton: -7%

What do the screens show for `N#Cc1ccsc1NC(=O)CSc1ncnc2ccccc12`?
Cruzain noTriton: 16µM*; Cruzain Triton: -8%

Results for COc1ccc(NC(=O)c2ccc3c(c2)N(Cc2cccc(Cl)c2)C(=O)c2ccccc2S3=O)cc1Cl (stereo not drawn) ?
Cruzain noTriton: inconclusive; Cruzain Triton: -5%

How did O=C(/C=C/c1ccco1)NC(=S)Nc1nc(-c2ccc3ccccc3c2)cs1 do in these assays?
Cruzain noTriton: 4µM*; Cruzain Triton: 2%

Results for CS(=O)(=O)N1CCc2cc(-c3csc(NC(=O)Cc4cccs4)n3)ccc21 ?
Cruzain noTriton: 20µM*; Cruzain Triton: 3%

Results for CCOc1ccccc1NC(=O)Cn1nnc2sc3c(c2c1=O)CCC(C(C)(C)C)C3 (stereo not drawn) ?
Cruzain noTriton: -16%; Cruzain Triton: -2%

Results for Cc1ccc(O)c(C(=O)c2cc(C(=O)NCCc3ccccc3)c(=O)n(CCc3ccccc3)c2)c1 ?
Cruzain noTriton: 25µM*; Cruzain Triton: -5%

What do the screens show for `Cc1ccc(C)c(S(=O)(=O)N2CCN(C(C(=O)Nc3ccc(F)cc3)c3ccccc3)CC2)c1` (stereo not drawn)?
Cruzain noTriton: 25µM*; Cruzain Triton: -3%

How did COc1ccc(-c2nnc(SCCOc3ccccc3C)o2)cc1OC do in these assays?
Cruzain noTriton: 10%; Cruzain Triton: -2%

Results for O=C(CSc1nnc(-c2cccs2)n1-c1cccc(Cl)c1)c1cccc2c1OCCO2 ?
Cruzain noTriton: 25µM*; Cruzain Triton: 2%
